# Sampled rows, rich in hits. Any-hit rate of the full collection: about 2%.
# CHT block = inhibitors of human choline transporter CHT; hit rate 0.86% among 310,000; B-score at 10 µM; CHT-expressing cells, membrane potential dye, choline response; hits give low values; AID 488975;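 active = B-score over 3 SD under the library average, and starting fluorescence ratio not unusually high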;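 note: choline stimulus applied at its EC90 after an EC20 pre-addition; B-score computed on integrated fluorescence ratio after choline addition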
# Target sequence (Q9GZV3 whole entry, looked up): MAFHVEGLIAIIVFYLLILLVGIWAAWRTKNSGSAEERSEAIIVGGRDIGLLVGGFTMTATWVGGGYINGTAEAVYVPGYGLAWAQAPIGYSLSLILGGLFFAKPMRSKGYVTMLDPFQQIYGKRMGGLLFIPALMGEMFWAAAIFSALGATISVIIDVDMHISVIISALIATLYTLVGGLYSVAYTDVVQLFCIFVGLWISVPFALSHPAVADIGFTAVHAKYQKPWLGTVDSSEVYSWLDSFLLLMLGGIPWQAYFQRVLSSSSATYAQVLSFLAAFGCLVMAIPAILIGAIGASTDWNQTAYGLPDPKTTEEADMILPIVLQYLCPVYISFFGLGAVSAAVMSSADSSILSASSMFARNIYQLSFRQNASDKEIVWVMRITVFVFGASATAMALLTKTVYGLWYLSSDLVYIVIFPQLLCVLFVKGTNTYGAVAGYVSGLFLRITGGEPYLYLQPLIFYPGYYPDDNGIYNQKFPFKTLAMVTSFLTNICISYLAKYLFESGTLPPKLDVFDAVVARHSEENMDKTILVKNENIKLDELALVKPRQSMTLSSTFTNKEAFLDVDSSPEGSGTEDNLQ
# Kir21 inh = Kir2.1 (mouse) channel inhibition. AID 1672. B-score at 10 µM. HEK293-Kir2.1, FluxOR thallium flux fluorescence; hits give low values. hit rate 0.85% among 310,000;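 active = fluorescence ratio B-score at or below minus 3 SD of library scores, with starting-brightness B-score within 2 SD, cut at about -4.2 in these data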;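 note: channel flux triggered by added potassium and thallium sulfate stimulus; B-score of peak minus minimum fluorescence over baseline after thallium stimulus; more negative B-score means stronger Kir2.1 block with less thallium influx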
# CHT allo act = human CHT allosteric activation; Q9GZV3; CHT-expressing cells, membrane potential dye, choline EC20; hits give high values; LV-AA mutant CHT in HEK293 cells; B-score at 10 µM; hit rate 0.49% among 310,000;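 active = initial fluorescence not abnormally high and integrated response B-score, plate-corrected, over 3 SD above library mean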
# H9c2 TAG inh = triacylglycerol accumulation inhibition | H9c2 cells, Nile Red lipid (TAG) fluorescence; cells loaded with 200 µM oleic acid | inhibition, % at 12.5 µM | hit rate 0.66% among 230,000 | AID 651582;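 active = pattern-corrected inhibition of lipid staining of at least 50% with the nuclear-stain viability signal not falling by more than 50%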;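 note: 0% = DMSO wells and 100% = triacsin C control wells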
# CHT activ conf = confirmation of human choline transporter (CHT) activators; shares compounds with CHT allo act; CHT-expressing cells, membrane potential dye fluorescence (FDSS); % of choline EC20–EC90 response window; HEK293 expressing CHT LV-AA mutant; choline added at its EC20; activation, % at 10 µM; AID 504833; hit rate 91% among 2,500;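 active = primary screen active, with duplicate mean activation above negative control mean plus 3 SD, cut at about 11% in these data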
# HEK293 MP dye = counter-screen for CHT activators: effect in parental HEK293 cells; shares compounds with CHT allo act; membrane potential dye fluorescence (FDSS); measured after EC20 choline addition; ratio readout change at 10 µM, hits read low; hit rate 62% among 2,500; AID 623908;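 active = duplicate-averaged ratio beyond 3 SD from buffer wells, up or down, though filed actives are nearly all decreases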
# An asterisk follows results filed as active; i = inactive; x = not tested or not shown.
SMILES,CHT block,Kir21 inh,CHT allo act,H9c2 TAG inh,CHT activ conf,HEK293 MP dye
CC1CCN(CCCn2c(SCC(=O)Nc3ccccc3Cl)nc3ccccc3c2=O)CC1,i,-4.7,6.4*,24,52*,-34*
Cc1ccccc1OCC(=O)OCC(=O)NCCc1ccccc1,x,x,x,-1,x,x
CC1CN(C(C)C)C(=S)NC1=O (configuration not stated),x,x,x,1,x,x
OCC1OC(c2ccc(OCc3ccccc3)cc2OCc2ccccc2)C(O)C1O (configuration not stated),x,x,x,10,x,x
CCOC(=O)C1(CCOc2ccccc2)CCN(Cc2ccc(-n3cccn3)cc2)CC1,i,-0.55,6.3*,-8,27*,i
CC(C)(C)OC(=O)N[C@@H](Cc1ccccc1)c1nnc(S(=O)(=O)Cc2cccc(F)c2)o1,i,0.63,i,x,x,x
Cc1[nH]c2ccc3ncccc3c2c1C,i,-0.08,6.8*,x,30*,-65*
CCC(C)(C)n1nnnc1C(c1cc(OC)ccc1OC)N1CCN(Cc2ccccc2)CC1 (configuration not stated),i,-2.5,7.6*,-33,35*,i
CN(C1CCCCC1)S(=O)(=O)c1ccc2c(c1)c(=O)c(C(=O)NCCN1CCCC1)cn2C,i,-0.08,i,3,40*,-37*
S=C1N(c2ccccc2)CN(C2CCCCC2)CN1c1ccccc1,i,-0.76,i,x,x,x
OC(CNCCc1ccc(Cl)cc1)COc1ccc2ccccc2c1 (configuration not stated),x,x,x,2,x,x
Cc1ccsc1C(=O)C1CCCN(Cc2cccn2-c2ccc(Cl)cn2)C1 (configuration not stated),i,-4.6*,16*,-2,49*,i
Cc1c(C(=O)N/N=C/c2cccnc2)sc(=S)n1C,i,-0.48,i,x,41*,-41*
COc1ccc(-c2nc3cnccn3c2Nc2ccc3c(c2)OCO3)cc1,i,-0.83,6.4*,1,48*,-29*
O=C(Cn1nc(C(F)(F)F)cc1C1CC1)Nc1ccccc1F,i,1.1,i,x,x,x
O=C1CC2(CCN(C(=O)c3cccc(Br)c3)CC2)Oc2ccccc21,i,-0.07,8.9*,6,5,i
O=C1CS/C(=N/N=C/c2ccco2)N1Cc1ccc(F)cc1,i,-1.5,i,-2,x,x
Nc1c(C(=O)Nc2ccccc2)sc2nc(N3CCOCC3)c3c(c12)CCCC3,x,x,x,27,x,x
N=c1n(CCN2CCCCC2)c2ccccc2n1CC(O)c1cccc(Br)c1 (configuration not stated),i,-6.8*,11*,x,37*,i
CC(C)c1ccc2c(c1)CC[C@H]1[C@](C)(CN)CCC[C@]21C,x,x,x,122,x,x
CCn1c(C)c(C(C)=O)c(N2CCCC2)nc1=S,i,0.21,i,-10,3,i
CNC(=O)C(=O)NCC1OCCCN1S(=O)(=O)c1ccc(F)cc1C (configuration not stated),i,0.13,i,7,x,x
Cc1cccc(C)c1OCC(=O)OCC(=O)Nc1ccc(Cl)cn1,x,x,x,-32,x,x
CC1CCCCN1C(=O)COC(=O)C1CCN(S(=O)(=O)c2ccc3c(c2)OCCO3)CC1 (configuration not stated),i,0.26,i,-11,x,x
CC(C)CC1C(=O)N(Cc2cn(CC3CCCCC3)nn2)CCS(=O)(=O)N1Cc1ccc(-c2ccncc2)cc1 (configuration not stated),x,x,x,-3,x,x
SMILES,CHT block,Kir21 inh,CHT allo act,H9c2 TAG inh,CHT activ conf,HEK293 MP dye
CC(C)(C)c1ccc(C(O)c2ncc(-c3cccc(F)c3)[nH]2)cc1 (configuration not stated),x,x,x,-24,x,x
CC(=O)N=c1c(C#N)cc2c(=O)n3cccc(C)c3nc2n1Cc1ccco1,i,-0.71,i,13,47*,-36*
O=C(NC1CCCC1)C(c1ccncc1)N(C(=O)c1csnn1)C1CCCC1 (configuration not stated),i,-0.13,i,-7,x,x
COC(=O)c1ccccc1NC(=O)CSc1nc(NC(=O)c2ccccc2)c2c(C)c(C)oc2n1,i,0.19,8.4*,5,2,i
O=C(NC1CCCCC1)C(c1ccco1)N(Cc1cccnc1)C(=O)C1COc2ccccc2O1 (configuration not stated),i,-1.6,i,x,13*,i
CCOC(=O)c1c[nH]c2c(C)cc(C)cc2c1=O,i,0.74,8.1*,x,63*,-37*
CCOC(=O)c1sc2nccc(N(C)C)c2c1N=CN(C)C,i,-1.2,7.2*,-13,60*,-52*
CCOC(=O)c1nc2sc3c(c2c(=O)n1C(C)C(=O)OCC)CCCC3 (configuration not stated),i,-0.1,i,4,x,x
CN1CCN(c2nc(-c3cccnc3)nc3ccccc23)CC1,i,1.5,7.3*,x,42*,-88*
COc1ccc(N2CCN(C(c3cc(OC)ccc3OC)c3nnnn3Cc3ccco3)CC2)cc1 (configuration not stated),i,-0.85,7.4*,-26,21*,i
Cc1ccccc1SCC(=O)Nc1cc(C(F)(F)F)ccc1N1CCOCC1,i,-1.4,i,0,36*,i
O=C(c1ccco1)N1CCN(c2ccnc3cc(Cl)ccc23)CC1,i,0.99,i,-4,20*,-68*
COc1ccc2c(ccc[n+]2CC(=O)c2ccccc2)c1,i,1.9,i,1,x,x
Cc1cc(N2CCOCC2)nc2ccc(NC(=O)CCC(=O)N3CCCC(C)C3)cc12 (configuration not stated),i,0.97,i,0,41*,-36*
O=C(Cc1ccc(Cl)cc1)Nc1ccc2c(c1)C(=O)NC2=O,i,0.03,i,-5,x,x
Cc1cc(C)nc(/N=C(\N)Nc2ccc(SC(F)F)cc2)n1,i,-0.52,i,-22,46*,-49*
COc1cc(-c2nnc(SCC(=O)N(Cc3ccccc3)C(C)(C)C)o2)cc(OC)c1OC,i,-1.1,7.9*,x,1,i
CN(C)Cc1c(O)ccc2occ(C(=O)c3ccccc3)c12,i,-1.1,i,x,x,x
O=C(Nc1cccnc1)c1ccc2c(c1)C(=O)N(Cc1cccnc1)C2=O,i,2.3,i,x,16*,-39*
CCN1C(=S)N[C@@H](c2ccccc2)C(C(=O)OC)=C1C,i,-1.1,i,-17,x,x
COc1ccc2c(c1)c(C(=O)CN1CCC(C(N)=O)CC1)c(C)n2C,i,0.72,6.3*,-29,65*,-51*
O=C(C1CC(=O)N(c2ccc3c(c2)OCCO3)C1)N1CCN(S(=O)(=O)c2cccc(F)c2)CC1 (configuration not stated),x,x,x,-5,x,x
COc1ccccc1N(C(=O)c1ccco1)C(C(=O)NC1CCCC1)c1cccs1 (configuration not stated),i,-1.6,11*,x,23*,i
COc1cc(C#Cc2c(-c3cncn3C)n(C)c3ccc(-c4ccc(CN5CCOCC5)cc4)cc23)cc(OC)c1,x,x,x,5,x,x
